Growth inhibition, inhibition and outcome data for 20 molecules are collected here from PubChem BioAssay.

Values without a mark were called inactive. For some of these results: Entries with a potency or affinity are not part of this list. Calls of active or inactive are those of the source. Unless noted, no rule for the calls is given here.

Assay [1] in a line: antimalarial activity against Dd2 strain (AID 2302;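 active = growth inhibition above 50% at the single 2 µM test dose, taken to imply half-maximal potency below 2 µM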;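 also: 0% = DMSO untreated growth and 100% = chloroquine plus artemisinin killed control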). To be noted: P. falciparum Dd2 in RBCs, LDH growth readout, 72 h; at 2 µM; stronger effect = higher value.
A short description of assay [2]: HepG2 cytotoxicity, primary screen, cytotoxicity control for P. falciparum antimalarial project, cell-based, ATP luminescence (AID 2303;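 active = inhibition above 50%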;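 also: 0% = DMSO wells and 100% = digitonin-killed cells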). To be noted: HepG2 viability, 24-48 h, at 10 µM, stronger effect = higher value.
For assay [3], the target named is L-lactate dehydrogenase (Plasmodium falciparum (isolate CDC / Honduras)) (UniProt Q27743). Nature of the assay: PfLDH activity inhibition – cell lysate, 3D7 strain, counter-screen for P. falciparum growth inhibition project (AID 2304).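 Also: 0% = vehicle and 100% = reference inhibitor.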 The following applies: P. falciparum 3D7 crude extract, LDH APAD/NBT absorbance; at 2 µM; stronger effect = higher value. (In general: A counterscreen serves to expose hits that act by an unwanted route or on another target.)

Assay [4] can be described thus: inhibition of 3D7 malaria parasite growth – strain 3D7 (AID 2306).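 Also: 0% = DMSO wells and 100% = chloroquine plus artemisinin control wells.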 To be noted: P. falciparum 3D7 erythrocytic growth, LDH absorbance, 72 h; at 2 µM; stronger effect = higher value.
Assay [5] has as its target Calcium-dependent protein kinase 1 (Plasmodium falciparum (isolate 3D7)) (UniProt P62344). The assay can be described thus: PfCDPK1 kinase inhibitors, biochemical, TCAMS library (AID 1159585; cut-off not given, nearly all actives have IC50 up to about 0.98 µM;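 also: inhibitors leave more ATP so luminescence rises with inhibition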). The following applies: recombinant PfCDPK1, Kinase-Glo ATP depletion luminescence. A general note: In Kinase-Glo more light means more ATP remaining.
Assay [6] addresses Plasmodium falciparum protein kinase 6 (PK6, PF3D7_1337100) (UniProt Q8IDW1). Nature of the assay: PfPK6 kinase inhibitors, biochemical, TCAMS library (AID 1159586). To be noted: recombinant PfPK6, Kinase-Glo ATP depletion luminescence.
The target of assay [7] is Protein kinase 7 (PK7), Plasmodium falciparum 3D7 (PF3D7_0213400) (UniProt Q7YTF7). The assay can be described thus: inhibition of Plasmodium PK7 catalytic activity – biochemical, TCAMS antimalarial set, Kinase-Glo luminescence (AID 1159587). To be noted: recombinant PfPK7, Kinase-Glo ATP depletion luminescence.
Assay [8] deals with Calcium-dependent protein kinase 4 (Plasmodium falciparum (isolate 3D7)) (UniProt Q8IBS5). The assay can be described thus: PfCDPK4 kinase inhibitors, biochemical, TCAMS library (AID 1159588; cut-off not given, nearly all actives have IC50 up to about 0.91 µM). The following applies: recombinant PfCDPK4, Kinase-Glo ATP depletion luminescence.

What is called inhibition is the change of the read-out against control, counted positive when it falls.

Calcium-dependent protein kinase 4 (Plasmodium falciparum (isolate 3D7)), sequence (Q8IBS5 whole entry, looked up): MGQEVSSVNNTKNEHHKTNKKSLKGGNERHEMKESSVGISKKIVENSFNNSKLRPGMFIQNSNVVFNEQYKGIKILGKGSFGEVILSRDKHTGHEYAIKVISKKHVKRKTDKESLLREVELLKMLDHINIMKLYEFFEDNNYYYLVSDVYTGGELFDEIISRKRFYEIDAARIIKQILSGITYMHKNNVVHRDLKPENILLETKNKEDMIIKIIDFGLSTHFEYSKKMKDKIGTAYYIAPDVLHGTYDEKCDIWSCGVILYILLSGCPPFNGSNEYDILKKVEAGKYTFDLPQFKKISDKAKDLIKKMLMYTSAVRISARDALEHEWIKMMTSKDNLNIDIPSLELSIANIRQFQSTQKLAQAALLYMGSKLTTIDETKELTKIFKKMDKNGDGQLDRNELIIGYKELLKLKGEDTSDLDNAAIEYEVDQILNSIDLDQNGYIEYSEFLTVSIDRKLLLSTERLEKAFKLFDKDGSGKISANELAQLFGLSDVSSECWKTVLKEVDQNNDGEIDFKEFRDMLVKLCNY
L-lactate dehydrogenase (Plasmodium falciparum (isolate CDC / Honduras)), sequence (Q27743 whole entry, looked up): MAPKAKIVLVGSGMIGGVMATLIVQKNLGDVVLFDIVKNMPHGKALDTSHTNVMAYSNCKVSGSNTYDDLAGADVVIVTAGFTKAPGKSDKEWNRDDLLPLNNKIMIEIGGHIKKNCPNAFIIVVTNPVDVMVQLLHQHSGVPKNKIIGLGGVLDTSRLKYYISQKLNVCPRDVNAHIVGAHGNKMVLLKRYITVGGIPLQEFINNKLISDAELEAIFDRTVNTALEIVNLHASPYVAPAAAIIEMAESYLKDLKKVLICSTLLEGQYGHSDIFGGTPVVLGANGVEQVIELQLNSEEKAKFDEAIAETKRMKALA
Protein kinase 7 (PK7), Plasmodium falciparum 3D7 (PF3D7_0213400), sequence (Q7YTF7 1-343): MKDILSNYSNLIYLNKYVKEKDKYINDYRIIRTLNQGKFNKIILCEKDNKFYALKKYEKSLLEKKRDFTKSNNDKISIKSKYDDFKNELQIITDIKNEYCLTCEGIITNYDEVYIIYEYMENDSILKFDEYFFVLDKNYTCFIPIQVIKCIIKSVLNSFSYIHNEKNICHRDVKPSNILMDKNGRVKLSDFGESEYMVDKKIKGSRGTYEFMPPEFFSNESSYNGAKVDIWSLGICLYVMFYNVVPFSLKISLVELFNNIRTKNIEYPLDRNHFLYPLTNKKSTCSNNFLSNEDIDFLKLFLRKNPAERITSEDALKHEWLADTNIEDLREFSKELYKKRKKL
Plasmodium falciparum protein kinase 6 (PK6, PF3D7_1337100), sequence (Q8IDW1 1-305): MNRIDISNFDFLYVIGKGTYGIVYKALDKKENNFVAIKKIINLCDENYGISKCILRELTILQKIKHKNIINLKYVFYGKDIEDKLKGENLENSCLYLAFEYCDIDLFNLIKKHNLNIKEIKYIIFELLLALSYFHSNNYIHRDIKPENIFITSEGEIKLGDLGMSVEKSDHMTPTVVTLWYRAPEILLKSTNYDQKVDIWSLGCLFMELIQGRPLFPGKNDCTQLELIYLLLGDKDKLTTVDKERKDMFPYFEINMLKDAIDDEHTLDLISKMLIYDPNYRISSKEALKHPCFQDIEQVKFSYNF
Calcium-dependent protein kinase 1 (Plasmodium falciparum (isolate 3D7)), sequence (P62344 whole entry, looked up): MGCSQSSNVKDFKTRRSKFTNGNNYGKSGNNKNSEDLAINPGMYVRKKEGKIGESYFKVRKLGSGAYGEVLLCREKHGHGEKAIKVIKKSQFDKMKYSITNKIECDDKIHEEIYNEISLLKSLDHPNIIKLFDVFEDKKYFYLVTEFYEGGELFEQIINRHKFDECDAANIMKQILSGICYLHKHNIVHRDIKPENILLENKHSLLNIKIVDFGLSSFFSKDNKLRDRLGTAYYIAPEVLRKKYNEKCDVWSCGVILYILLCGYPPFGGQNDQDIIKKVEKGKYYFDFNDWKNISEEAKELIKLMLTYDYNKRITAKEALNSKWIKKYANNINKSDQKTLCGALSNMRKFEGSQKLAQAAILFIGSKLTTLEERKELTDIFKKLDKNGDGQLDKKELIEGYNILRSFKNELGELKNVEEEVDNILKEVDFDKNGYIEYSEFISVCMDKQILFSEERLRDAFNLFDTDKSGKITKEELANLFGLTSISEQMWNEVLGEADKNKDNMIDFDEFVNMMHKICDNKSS

Take `COc1ccc2nccc(NC(=O)C3CCC(NCc4cnc(SC)c([N+](=O)[O-])c4)CC3)c2n1` (stereo not given): the growth inhibition in assay [1] was 44%; in assay [4], 89% (active). Also, the inhibition in assay [2] is 8%; in assay [3], 5%. The result in assay [5], in assay [6], in assay [7] and in assay [8] was inactive.
As for `CCOC(=O)Nc1cc(-c2csc(N=C(N)N)n2)cc([N+](=O)[O-])c1`, the growth inhibition is 88% (active) in assay [1] and 101% (active) in assay [4]. The inhibition in assay [2] is 12%; in assay [3], -8%. The outcome in assay [5], in assay [6], in assay [7] and in assay [8] was inactive.
As to `Cc1nc2ccc(/C=C/C(=O)NC3CCC(CCN4CCc5ccc(C#N)cc5CC4)CC3)cc2[nH]1` (stereo not given), the growth inhibition in assay [1] was 21%; in assay [4], 88% (active). The inhibition is 7% in assay [2] and -2% in assay [3]. Further, the outcome in assay [5], in assay [6], in assay [7] and in assay [8] was inactive.
As to `c1ccc(-c2csc(Nc3nc4cc5c(cc4s3)OCO5)n2)nc1`, the figures for the growth inhibition in assay [1] and in assay [4] were 99% (active) and 81% (active), respectively. For the same molecule, the inhibition is 46% in assay [2] and -3% in assay [3]. Besides, the outcome in assay [5], in assay [6], in assay [7] and in assay [8] was inactive.
Regarding `CCCNCc1ccc(-c2ccc(CN(CCOC)C(=O)CCC(=O)c3ccc(OC)c(F)c3)cc2)nc1`, the figures for the growth inhibition in assay [1] and in assay [4] were 47% and 100% (active), respectively. For the same molecule, the inhibition was 13% in assay [2] and -7% in assay [3]. Besides, the result in assay [5], in assay [6], in assay [7] and in assay [8] was inactive.
Take `Cc1ccc(OCC2CCN(c3ncc(C(=O)NC4CC4)cc3Cl)CC2)cc1`: the growth inhibition in assay [1] was 72% (active); in assay [4] it was 88% (active). Moreover, the inhibition in assay [2] is 2%; in assay [3], 0%. Further, the result in assay [5], in assay [6], in assay [7] and in assay [8] was inactive.
`CCN(CC)CCN(Cc1ccc(-c2ccc(C(F)(F)F)cc2)cc1)C(=O)c1c[nH]c2ccc(Br)cc12`: the growth inhibition in assay [1] was 74% (active); in assay [4], 90% (active). The figures for the inhibition in assay [2] and in assay [3] were 80% (active) and -4%, respectively. Moreover, the result in assay [5], in assay [6], in assay [7] and in assay [8] was inactive.
In the case of `CCCc1cc(C(=O)N[C@@H](Cc2ccccc2)[C@H](O)CNC(C)C)c(F)c(N2CCCC2=O)c1`, the growth inhibition in assay [1] was 22%; in assay [4], 90% (active). Further, the inhibition in assay [2] is -2%; in assay [3] it was 0%. Also, the outcome in assay [5], in assay [6], in assay [7] and in assay [8] was inactive.
`CC(=O)Nc1ccc(Cl)c(Cl)c1`: the growth inhibition is 98% (active) in assay [1] and 95% (active) in assay [4]. The inhibition in assay [2] is 5%; in assay [3], 9%. In addition, the outcome in assay [5], in assay [6], in assay [7] and in assay [8] was inactive.
Consider `O=C(NCCNc1ccnc(Nc2ccc(F)cc2)n1)Nc1ccc2c(c1)OCO2`, for which the growth inhibition in assay [1] is 3%; in assay [4], 97% (active). The values for the inhibition in assay [2] and in assay [3] were 15% and 0%, respectively. Also, the result in assay [5], in assay [6], in assay [7] and in assay [8] was inactive.
Regarding `CN(CCCCCNC(=O)/C=C/c1ccc(Cl)c(Cl)c1)CCc1c[nH]c2ccccc12`, the growth inhibition in assay [1] was 18%; in assay [4], 91% (active). In addition, the values for the inhibition in assay [2] and in assay [3] were 40% and 2%, respectively. For the same molecule, the outcome in assay [5], in assay [6], in assay [7] and in assay [8] was inactive.
Consider `Nc1cnc(C#Cc2cc3ncnc(N(CCN4CCOCC4)c4ccc(OCc5cccc(F)c5)c(Cl)c4)c3s2)cn1`, for which the results for the growth inhibition in assay [1] and in assay [4] were 57% (active) and 87% (active), respectively. Further, the inhibition is -8% in assay [2] and -9% in assay [3]. Also, the result in assay [5], in assay [6], in assay [7] and in assay [8] was inactive.
`CCCCOc1ccc(C(O)C(CN2CCCCC2)c2ccccc2)cc1` (stereo not given): the growth inhibition is 84% (active) in assay [1] and 90% (active) in assay [4]. Further, the inhibition in assay [2] is 7%; in assay [3], 3%. Also, the result in assay [5], in assay [6], in assay [7] and in assay [8] was inactive.
As for `O=C(Nc1ccc(N2CCCN(Cc3cccc(F)c3)CC2)cc1)c1cccs1`, the growth inhibition in assay [1] and in assay [4] was 96% (active) each time. Besides, the values for the inhibition in assay [2] and in assay [3] were 2% and 0%, respectively. For the same molecule, the outcome in assay [5], in assay [6], in assay [7] and in assay [8] was inactive.
For the molecule `O=C(Nc1cccc(-c2cccc(CN3CCCC3)c2)c1)c1ccc(Cl)cc1`, the growth inhibition is 32% in assay [1] and 93% (active) in assay [4]. Also, the values for the inhibition in assay [2] and in assay [3] were 50% (active) and 0%, respectively. Also, the outcome in assay [5], in assay [6], in assay [7] and in assay [8] was inactive.
As for `CC1CCCCN1CCCNC(=O)c1cccc(-c2cc3cc(Cl)c(Cl)cc3[nH]2)c1` (stereo not given), the growth inhibition in assay [1] was 7%; in assay [4] it was 94% (active). Further, the inhibition is 22% in assay [2] and -2% in assay [3]. In addition, the outcome in assay [5], in assay [6], in assay [7] and in assay [8] was inactive.
For `N#Cc1cccc(/C=C/C(=O)NC2CCC(CCN3CCc4ccc(-c5cnccn5)cc4CC3)CC2)c1` (stereo not given), the figures for the growth inhibition in assay [1] and in assay [4] were 47% and 93% (active), respectively. Besides, the inhibition was 22% in assay [2] and -1% in assay [3]. The result in assay [5], in assay [6], in assay [7] and in assay [8] was inactive.
Turning to `CN(C)c1ccc(-c2csc(C(=O)NC3CCCCN(Cc4ccc(C(C)(C)C)cc4)C3)c2)cc1` (stereo not given), the growth inhibition in assay [1] is 55% (active); in assay [4], 84% (active). Moreover, the inhibition in assay [2] is 17%; in assay [3] it was 4%. The result in assay [5], in assay [6], in assay [7] and in assay [8] was inactive.
Turning to `COc1cccc2cc(C(=O)N[C@@H](CC(C)C)C(=O)N[C@H](/C=N/NC(=O)OC(C)(C)C)CC(=O)OC(C)(C)C)oc12`, the results for the growth inhibition in assay [1] and in assay [4] were 57% (active) and 85% (active), respectively. Further, the inhibition in assay [2] is 4%; in assay [3], 0%. For the same molecule, the result in assay [5], in assay [6], in assay [7] and in assay [8] was inactive.
Consider `COc1ccc(CNCc2ccc(-c3ccc(-c4nc5c(C)cccc5[nH]4)cc3)cc2)cc1`, for which the figures for the growth inhibition in assay [1] and in assay [4] were 97% (active) and 101% (active), respectively. In addition, the inhibition in assay [2] was 53% (active); in assay [3] it was 2%. The result in assay [5], in assay [6], in assay [7] and in assay [8] was inactive.
